# Screening results from PubChem.
# The list is not random: actives were taken first. Their share in the collection is about 1.2%.
# FH mod: Identification of activators of human fumarate hydratase by quantitative high-throughput screening; Potency, µM (series often up to 79.9 µM), inactives show at the top dose activity change, negative = inhibition, hits mostly inhibitors; FH coupled MDH/diaphorase resazurin fluorescence, 15 min; Fumarate hydratase, mitochondrial (Homo sapiens), P07954; 0.22% of 54,000 active; note: the screen sought activators but most active calls are inhibition curves; nearly all actives have a fitted effect of over 45% in size
# Target sequence (P07954 whole entry, looked up): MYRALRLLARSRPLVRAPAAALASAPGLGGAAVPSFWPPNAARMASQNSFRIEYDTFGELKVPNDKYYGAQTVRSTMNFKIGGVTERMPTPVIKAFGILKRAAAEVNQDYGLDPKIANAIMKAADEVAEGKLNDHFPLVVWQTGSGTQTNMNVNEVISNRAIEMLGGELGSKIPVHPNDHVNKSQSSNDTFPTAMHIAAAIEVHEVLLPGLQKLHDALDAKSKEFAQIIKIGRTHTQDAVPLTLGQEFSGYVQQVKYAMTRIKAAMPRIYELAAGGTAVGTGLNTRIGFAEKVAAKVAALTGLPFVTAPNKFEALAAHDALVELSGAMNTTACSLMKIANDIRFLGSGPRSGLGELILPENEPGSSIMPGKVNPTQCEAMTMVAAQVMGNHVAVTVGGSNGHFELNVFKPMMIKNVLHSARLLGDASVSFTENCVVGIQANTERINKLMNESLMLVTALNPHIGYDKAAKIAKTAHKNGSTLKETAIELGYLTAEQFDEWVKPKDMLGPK
# p53null 32C kill: kills p53 null cells at the permissive temperature. H1299-neo p53 null cells, ATP luminescence, 24 h, 32C. Potency, µM (titrated, usually from 46.1 µM), for the others: top-dose activity change, negative = cytotoxicity, actives largely listed as cytotoxic. 0.62% of 55,000 active. AID 903;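 note: 0% = DMSO only and -100% = full killing by 100 µM tamoxifen; nearly all actives have a fitted effect of over 55% in size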
#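 Cytotoxicity: H1299-neo (no p53), 32C, 24 h treatment. Concentrations up to 46 uM. Readout cellular ATP, luminescence. Normalization to DMSO basal and tamoxifen 100 uM maximal kill.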
# p53null 39C tox: kills p53 null cells at the nonpermissive temperature. H1299 p53-null (neo) cells, 39C, ATPlite viability, 24 h. Potency, µM (titrated, usually from 46.1 µM), for the others: at the top dose activity, negative = cell killing, actives largely listed as cytotoxic. 0.97% of 55,000 active. AID 904;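 note: 0% = DMSO only and -100% = full killing by 100 µM tamoxifen; nearly all actives have a fitted effect of over 50% in size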
#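 ATP-luminescence viability readout (ATPlite, 20 min RT) after 24 hr compound treatment at 39C of H1299-neo or H1299-p53A138V cells; titration up to 46 uM; normalized to DMSO and 100 uM tamoxifen; Hill-fit AC50.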
# An asterisk follows results filed as active; ? = inconclusive; . = no result shown; [ ] = remark or other dose. Calls come from the whole dose curve; as a rule, active = well fitted curve in the direction sought with a large enough effect; inconclusive = small, poorly fitted or top-dose-only effect, or another doubt; inactive = no such curve, though single readings can be large; an effect the other way counts as inactive or inconclusive. Unless noted, % is set by controls: 0 for no effect and ±100 for the full control effect; potency is the fitted concentration of half-maximal effect.
SMILES,FH mod,p53null 32C kill,p53null 39C tox
Cc1csc2nc(-c3cccc(NC(=O)c4ccccc4Cl)c3)cn12,-7%,-26%,?
CCNC(=O)N1CCCN(c2ccc(C(=O)NCCc3ccc(Cl)cc3Cl)cc2NC(=O)c2cccc(Cl)c2)CC1,0%,.,.
CN(c1ccccc1)S(=O)(=O)c1nnc(NC(=O)c2ccco2)s1,10%,1%,-19%
O=C(Oc1ccccc1Cl)c1cc(-c2ccc3c(c2)OCCO3)on1,-26%,20µM*,?
Cc1ccc(Nc2ncc3c(n2)N(C)C(=O)N(c2cc(NC(=O)c4cccc(C(F)(F)F)c4)ccc2C)C3)cn1,-16%,.,.
CC(C)c1cc(CNc2nc(Nc3cc(C4CC4)[nH]n3)cc(N3CCN(C)CC3)n2)on1,2%,.,.
CC(C)CN(C[C@H](O)[C@H](Cc1ccccc1)NC(=O)O[C@H]1CCOC1)S(=O)(=O)c1ccc(N)cc1,5%[53.3 µM],.,.
CCOC(=O)c1[nH]c2ccccc2c1NC(=O)c1cc(Cl)ccc1Cl,3%,-28%,?
Cc1cc(S(=O)(=O)Nc2ccc(O)c(Sc3nc4ccccc4s3)c2)ccc1Cl,?,46%,-4%
Cc1ccc2occ(CC(=O)Nc3ccc(S(N)(=O)=O)cc3)c2c1,1%,-6%,-8%
Cc1ccc(NC(=O)CCc2c(C)nn(-c3ccc(N4CCCCC4)nn3)c2C)cc1F,.,?,7.9µM*
CCOc1ccc(C2=CC(c3cccc(Br)c3)n3c(nc4ccccc43)N2)cc1Cl (stereo unspecified),-12%,-1%,10%
COc1ccc2[nH]cc(CCNC(=O)Nc3ccccc3)c2c1,-6%,4%,-1%
Cc1cc(/C=c2/sc3nc4ccccc4n3c2=O)c(C)n1-c1ccccc1,5%,.,.
O=C(O)c1ccc(CN2CCC(CN[C@@H]3C[C@H]3c3ccccc3)CC2)cc1,6%,.,.
COc1ccc(-c2noc(-c3cccc(OC)c3OC)n2)cc1,?,13µM*,18µM*
O=C(C=CC=Cc1ccc2c(c1)OCO2)N1CCCCC1,2%[53.3 µM],.,.
CC1(C)CC[C@]2(C(=O)O)CC[C@]3(C)C(=CCC4[C@@]5(C)CC[C@H](O[C@@H]6O[C@H](C(=O)O)[C@@H](O)[C@H](O)[C@H]6O)C(C)(C)C5CC[C@]43C)C2C1 (stereo partly specified),3%[20.6 µM],.,.
CCCCc1nc(C)c(CC(=S)N(C)C)c(=O)n1Cc1ccc(-c2ccccc2-c2nn[nH]n2)cc1,2%,.,.
Cc1cc(OCCCn2c(CCNC(=O)C3CCCCC3)nc3ccccc32)ccc1Cl,?,?,25µM*
CC(C)CN(c1ccccc1)S(=O)(=O)c1nnc(NC(=O)c2ccco2)s1,-11%,?,2µM*
COc1ccc(C(=O)/C=C/c2cn(CC(O)CN3CCCCCC3)c3ccccc23)cc1OC (stereo unspecified),-20%,1%,?
COC(=O)C(CC1(O)c2ccccc2N2C(=O)C(CC(C)C)NC21)n1cnc2ccccc2c1=O (stereo unspecified),-1%[53.3 µM],.,.
CCCCN(C)CC(O)Cn1cc(/C=C/C(=O)c2ccc(C)cc2)c2ccccc21 (stereo unspecified),-19%,16µM*,22µM*
CCC[C@@H](NC(=O)N1C(=O)C(CC)(CC)[C@@H]1Oc1ccc(C(=O)N2CCN(C)CC2)cc1)c1ccc2c(c1)OCO2,-27%,.,.
SMILES,FH mod,p53null 32C kill,p53null 39C tox
Cc1ccc2[nH]cc(C(c3ccccc3)c3ccc(Cl)s3)c2c1 (stereo unspecified),?,20µM*,25µM*
Cc1nn(-c2ccccc2Cl)c(Cl)c1/C=N/Nc1cccc(C(=O)O)c1,.,10µM*,14µM*
COc1cc(-c2nc3nc[nH]n3c2Nc2ccc(C(C)C)cc2)ccc1O,-32%,11%,-7%
CC(C)OP(=O)(CP(=O)(OC(C)C)OC(C)C)OC(C)C,-2%[53.3 µM],.,.
CCOc1ccc(NC(=O)CSc2oc(-c3ccc(C)cc3)nc2S(=O)(=O)c2ccc(C)cc2)cc1,-16%,13µM*,13µM*
CN(Cc1ccccc1)C(=O)NC1CCCCC1,.,-7%,-13%
Cc1ccc(S(=O)(=O)Nc2ccccc2N2CCCCC2)s1,-7%,.,.
